# According to PubChem BioAssay:
# Values without a mark were called inactive. For some assays here: Entries with a potency or affinity are not part of this list. Active and inactive are the calls of the source. Unless noted, no rule for the calls is given here.
# Tests used:
# [1] = antimalarial activity against Dd2 strain (AID 2302;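 active = growth inhibition above 50% at the single 2 µM test dose, taken to imply half-maximal potency below 2 µM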;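 also: 0% = DMSO untreated growth and 100% = chloroquine plus artemisinin killed control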); conditions: P. falciparum Dd2 in RBCs, LDH growth readout, 72 h; at 2 µM; active compounds read high
# [2] = HepG2 cytotoxicity, primary screen, cytotoxicity control for P. falciparum antimalarial project, cell-based, ATP luminescence (AID 2303;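 active = inhibition above 50%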;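 also: 0% = DMSO wells and 100% = digitonin-killed cells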); conditions: HepG2 viability, 24-48 h, at 10 µM, active compounds read high
# [3] = target: L-lactate dehydrogenase (Plasmodium falciparum (isolate CDC / Honduras)) (UniProt Q27743); assay: PfLDH activity inhibition – cell lysate, 3D7 strain, counter-screen for P. falciparum growth inhibition project (AID 2304);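 also: 0% = vehicle and 100% = reference inhibitor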; conditions: P. falciparum 3D7 crude extract, LDH APAD/NBT absorbance; at 2 µM; active compounds read high
# L-lactate dehydrogenase (Plasmodium falciparum (isolate CDC / Honduras)), sequence (Q27743 whole entry, looked up): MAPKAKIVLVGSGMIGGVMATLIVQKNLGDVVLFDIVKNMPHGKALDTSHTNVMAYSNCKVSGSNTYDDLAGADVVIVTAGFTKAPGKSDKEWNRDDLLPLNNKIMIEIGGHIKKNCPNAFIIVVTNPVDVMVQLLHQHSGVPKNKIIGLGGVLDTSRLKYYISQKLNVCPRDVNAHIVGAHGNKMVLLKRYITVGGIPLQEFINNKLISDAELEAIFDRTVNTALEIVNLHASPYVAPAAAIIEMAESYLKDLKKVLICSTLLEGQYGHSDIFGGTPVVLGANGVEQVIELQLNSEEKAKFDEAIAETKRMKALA
# [4] = inhibition of 3D7 malaria parasite growth – strain 3D7 (AID 2306);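 also: 0% = DMSO wells and 100% = chloroquine plus artemisinin control wells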; conditions: P. falciparum 3D7 erythrocytic growth, LDH absorbance, 72 h; at 2 µM; active compounds read high
# [5] = target: Calcium-dependent protein kinase 1 (Plasmodium falciparum (isolate 3D7)) (UniProt P62344); assay: PfCDPK1 kinase inhibitors, biochemical, TCAMS library (AID 1159585; cut-off not given, nearly all actives have IC50 up to about 0.98 µM;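 also: inhibitors leave more ATP so luminescence rises with inhibition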); conditions: recombinant PfCDPK1, Kinase-Glo ATP depletion luminescence
# Calcium-dependent protein kinase 1 (Plasmodium falciparum (isolate 3D7)), sequence (P62344 whole entry, looked up): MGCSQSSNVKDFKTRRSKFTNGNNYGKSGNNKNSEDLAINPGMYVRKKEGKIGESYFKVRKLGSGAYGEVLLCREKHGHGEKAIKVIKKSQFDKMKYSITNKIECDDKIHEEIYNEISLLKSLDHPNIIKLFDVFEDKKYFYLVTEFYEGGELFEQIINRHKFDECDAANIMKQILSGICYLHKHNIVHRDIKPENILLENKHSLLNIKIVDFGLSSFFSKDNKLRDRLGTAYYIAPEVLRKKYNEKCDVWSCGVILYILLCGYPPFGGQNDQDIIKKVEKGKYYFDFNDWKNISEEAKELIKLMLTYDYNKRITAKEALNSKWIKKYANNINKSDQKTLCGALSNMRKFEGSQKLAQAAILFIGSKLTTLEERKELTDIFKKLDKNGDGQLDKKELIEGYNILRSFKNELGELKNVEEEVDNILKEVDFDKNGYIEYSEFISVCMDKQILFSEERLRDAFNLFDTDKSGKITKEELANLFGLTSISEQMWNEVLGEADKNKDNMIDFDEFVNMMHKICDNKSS
# [6] = target: Plasmodium falciparum protein kinase 6 (PK6, PF3D7_1337100) (UniProt Q8IDW1); assay: PfPK6 kinase inhibitors, biochemical, TCAMS library (AID 1159586); conditions: recombinant PfPK6, Kinase-Glo ATP depletion luminescence
# Plasmodium falciparum protein kinase 6 (PK6, PF3D7_1337100), sequence (Q8IDW1 1-305): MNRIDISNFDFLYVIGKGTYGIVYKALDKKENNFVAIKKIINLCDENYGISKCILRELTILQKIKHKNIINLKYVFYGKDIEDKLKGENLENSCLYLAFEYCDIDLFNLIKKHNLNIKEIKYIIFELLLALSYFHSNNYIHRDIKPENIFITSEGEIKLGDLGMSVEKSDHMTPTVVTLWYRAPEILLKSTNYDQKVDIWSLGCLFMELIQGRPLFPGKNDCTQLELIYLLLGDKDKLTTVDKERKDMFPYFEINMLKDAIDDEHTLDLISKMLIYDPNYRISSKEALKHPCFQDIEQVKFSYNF
# [7] = target: Protein kinase 7 (PK7), Plasmodium falciparum 3D7 (PF3D7_0213400) (UniProt Q7YTF7); assay: inhibition of Plasmodium PK7 catalytic activity – biochemical, TCAMS antimalarial set, Kinase-Glo luminescence (AID 1159587); conditions: recombinant PfPK7, Kinase-Glo ATP depletion luminescence
# Protein kinase 7 (PK7), Plasmodium falciparum 3D7 (PF3D7_0213400), sequence (Q7YTF7 1-343): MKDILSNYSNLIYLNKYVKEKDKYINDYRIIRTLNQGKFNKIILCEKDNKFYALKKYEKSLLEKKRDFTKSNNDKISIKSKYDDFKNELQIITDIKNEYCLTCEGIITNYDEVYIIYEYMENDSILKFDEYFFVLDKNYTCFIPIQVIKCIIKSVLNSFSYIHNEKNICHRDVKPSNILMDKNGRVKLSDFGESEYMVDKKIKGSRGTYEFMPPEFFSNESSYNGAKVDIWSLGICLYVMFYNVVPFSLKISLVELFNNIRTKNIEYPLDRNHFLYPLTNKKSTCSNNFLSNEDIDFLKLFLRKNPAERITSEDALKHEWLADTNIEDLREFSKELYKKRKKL
# [8] = target: Calcium-dependent protein kinase 4 (Plasmodium falciparum (isolate 3D7)) (UniProt Q8IBS5); assay: PfCDPK4 kinase inhibitors, biochemical, TCAMS library (AID 1159588; cut-off not given, nearly all actives have IC50 up to about 0.91 µM); conditions: recombinant PfCDPK4, Kinase-Glo ATP depletion luminescence
# Calcium-dependent protein kinase 4 (Plasmodium falciparum (isolate 3D7)), sequence (Q8IBS5 whole entry, looked up): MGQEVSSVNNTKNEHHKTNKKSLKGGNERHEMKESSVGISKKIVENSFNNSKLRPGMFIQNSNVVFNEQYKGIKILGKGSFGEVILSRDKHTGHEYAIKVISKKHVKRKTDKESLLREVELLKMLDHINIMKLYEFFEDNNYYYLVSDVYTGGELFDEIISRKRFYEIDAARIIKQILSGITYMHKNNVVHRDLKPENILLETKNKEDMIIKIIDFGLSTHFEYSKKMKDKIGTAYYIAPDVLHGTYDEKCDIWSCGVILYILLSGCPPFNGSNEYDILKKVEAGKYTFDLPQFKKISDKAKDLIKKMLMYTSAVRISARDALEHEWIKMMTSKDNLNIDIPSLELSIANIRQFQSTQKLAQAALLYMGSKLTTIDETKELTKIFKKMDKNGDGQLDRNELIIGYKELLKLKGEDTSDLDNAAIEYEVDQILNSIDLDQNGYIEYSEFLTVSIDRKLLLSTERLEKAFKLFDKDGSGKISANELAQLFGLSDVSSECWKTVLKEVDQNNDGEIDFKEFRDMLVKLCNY
SMILES,growth inhibition [1],inhibition [2],inhibition [3] [%],growth inhibition [4],outcome [5],outcome [6],outcome [7],outcome [8]
CCOc1cc(Cl)c(C(C)NC(=O)c2ccccc2)cc1OCC (stereo unspecified),49%,-3%,-1,91% (active),inactive,inactive,inactive,inactive
CC(=O)Nc1ccc(OCCCN(Cc2ccccc2C(F)(F)F)c2ccc(C(F)(F)F)c(C#N)c2)c(Cl)c1,43%,5%,3,85% (active),inactive,inactive,inactive,inactive
Cc1cc(NC2CCN(CC3CCCCC3)C2)nc(Nc2ccc(Cl)cc2)n1 (stereo unspecified),83% (active),26%,-2,98% (active),inactive,inactive,inactive,inactive
O=C(Cn1c(CCc2cccc(F)c2F)cc(=O)c2ccccc21)N(Cc1ccc(-c2ccc(C(F)(F)F)cc2)cc1)C1CCN(CCO)CC1,84% (active),82% (active),0,91% (active),inactive,inactive,inactive,inactive
CS(=O)(=O)NCCCNCc1cccc(-c2ccc(-c3nc4ccc(C(F)(F)F)cc4[nH]3)s2)c1,51% (active),11%,-8,100% (active),inactive,inactive,inactive,inactive
CC1(C)N=C(N)N=C(N)N1c1ccc([N+](=O)[O-])cc1,1%,3%,-3,93% (active),inactive,inactive,inactive,inactive
COc1ccc2nccc(N3CCC(NCCNCc4ccc5c(n4)NC(=O)CS5)C3)c2n1 (stereo unspecified),5%,-4%,-4,100% (active),inactive,inactive,inactive,inactive
NC(=O)c1ccccc1OCC(=O)Nc1cccc(-c2cccc(-c3nc4ccccc4[nH]3)c2)c1,46%,23%,3,88% (active),inactive,inactive,inactive,inactive
CC1CCCC(NC(=O)CCOc2ccccc2)C1 (stereo unspecified),32%,-14%,-2,96% (active),inactive,inactive,inactive,inactive
Clc1ccc2nnc(-c3c(Cl)cccc3Cl)n2n1,60% (active),29%,-3,96% (active),inactive,inactive,inactive,inactive
c1cc(Cc2ccc(Nc3c4ccccc4nc4ccccc34)cc2)cc(Nc2c3ccccc3nc3ccccc23)c1,100% (active),91% (active),-5,100% (active),inactive,inactive,inactive,inactive
COC(=O)c1cccc(NC(=O)NC2CCN(c3ccnc(Nc4cc(OC)c(OC)c(OC)c4)n3)C2)c1 (stereo unspecified),68% (active),7%,3,99% (active),inactive,inactive,inactive,inactive
CS(=O)(=O)c1ccc2c(c1)CCN(CCC1CCC(NC(=O)C(=Cc3ccc(Cl)cc3Cl)c3ccc(-c4ccccc4)cc3)CC1)CC2 (stereo unspecified),16%,33%,-1,81% (active),inactive,inactive,inactive,inactive
Nc1nc(F)nc2nc[nH]c12,25%,78% (active),-2,89% (active),inactive,inactive,inactive,inactive
Cc1nc2ccc(/C=C/C(=O)NC3CCC(CCN4CCc5ccc(C#N)cc5CC4)CC3)cc2[nH]1 (stereo unspecified),21%,7%,-2,88% (active),inactive,inactive,inactive,inactive
Fc1ccc2nc(-c3cccc(-c4ccc(CNCCc5ccncc5)cc4)c3)[nH]c2c1,100% (active),44%,4,99% (active),inactive,inactive,inactive,inactive
Clc1cccc(CNC2CCN(CC3CCCCC3)CC2)c1,24%,4%,-2,97% (active),inactive,inactive,inactive,inactive
O=C(Nc1cccc(-c2cccc(-c3nc4ccc(C(F)(F)F)cc4[nH]3)c2)c1)Nc1ccc(F)c(F)c1F,100% (active),71% (active),6,99% (active),inactive,inactive,inactive,inactive
COc1ccc2[nH]cc(C3CCN(CCCCCNC(=O)c4ccc(-c5ccccc5)cc4)CC3)c2c1,16%,50% (active),-8,96% (active),inactive,inactive,inactive,inactive

SMILES,growth inhibition [1],inhibition [2],inhibition [3] [%],growth inhibition [4],outcome [5],outcome [6],outcome [7],outcome [8]
Cc1[nH]c(C)c(-c2ccc(-c3ccc(C(F)F)cc3)nc2)c(=O)c1Cl,96% (active),0%,-2,97% (active),inactive,inactive,inactive,inactive
O=C(NCCN1CCCC1)c1cc(-c2ccc(Cl)c(O)c2)c(-c2ccncc2)o1,-5%,-23%,0,92% (active),inactive,inactive,inactive,inactive
NC1CCN(c2nc(NCCCc3ccc(O)cc3)nc(NCc3cccc4ccccc34)n2)CC1,2%,12%,6,102% (active),inactive,inactive,inactive,inactive
CCCCc1ccc(C(=O)NC2CCN(C[C@H](O)c3ccnc4ccc(OC)cc34)CC2)cc1,22%,24%,-1,91% (active),inactive,inactive,inactive,inactive
CN(C(=O)/C=C/c1cc(C(F)(F)F)ccc1F)C1CCN(CCCCCNC(=O)/C=C/c2ccc(Cl)c(Cl)c2)CC1,68% (active),71% (active),3,101% (active),inactive,inactive,inactive,inactive
O=C(NCCc1ccc(O)cc1)n1c2ccccc2c2ccccc21,76% (active),3%,-1,83% (active),inactive,inactive,inactive,inactive
Nc1cccc(CNCc2ccc(-c3cccc(-c4nc5ccc(C(F)(F)F)cc5[nH]4)c3)cc2)c1,100% (active),60% (active),-2,100% (active),inactive,inactive,inactive,inactive
Cc1ccccc1Nc1cc(Nc2ccccc2C)c2ccccc2n1,93% (active),28%,-1,96% (active),inactive,inactive,inactive,inactive
Clc1ccc2c(Cl)c(CNCCCNc3nc4ccccc4[nH]3)[nH]c2c1,7%,38%,-1,101% (active),inactive,inactive,inactive,inactive
Cc1nnnn1-c1ccc(C(=O)N2CCC3(CC2)CN(Cc2ccc(Cl)c(Cl)c2)C(=O)O3)cc1,99% (active),2%,2,101% (active),inactive,inactive,inactive,inactive
Cc1nn(-c2ccccc2)nc1C(=O)NC1CCN(CCNC(=O)c2ccc(Cl)c(Cl)c2)CC1,5%,15%,0,89% (active),inactive,inactive,inactive,inactive
Cc1cccc2[nH]c(-c3cccc(-c4ccc(NC(=O)C(C)CN5CCN(C)CC5)cc4)c3)nc12 (stereo unspecified),100% (active),7%,-6,99% (active),inactive,inactive,inactive,inactive
O=C(Nc1cccc(-c2cccc(CN3CCCC3)c2)c1)c1ccc(Cl)cc1,32%,50% (active),0,93% (active),inactive,inactive,inactive,inactive
COc1ccc(C2SCC(=O)N2CCc2ccc(OC)c(OC)c2)cc1 (stereo unspecified),2%,19%,1,96% (active),inactive,inactive,inactive,inactive
CN1CCN(CCCN(Cc2csc(-c3ccc(CNCc4ccccc4)cc3)n2)C(=O)Nc2cc(Cl)cc(Cl)c2)CC1,45%,34%,-2,103% (active),inactive,inactive,inactive,inactive
O=C(Nc1cccc(CN2CCCN(Cc3cccc(Cl)c3)CC2)c1)c1ccc(Br)cc1,16%,38%,1,92% (active),inactive,inactive,inactive,inactive
O=C(/C=C/c1ccc(C(F)(F)F)cc1)NCCCCCN1CCN(C(=O)Nc2ccc(F)c(Cl)c2)CC1,-6%,35%,-2,89% (active),inactive,inactive,inactive,inactive
Cc1cccc(OCC2CCN(c3ncc(C(=O)NC4CC4)cc3Cl)CC2)c1,78% (active),-4%,-2,90% (active),inactive,inactive,inactive,inactive
